Our source for the Potency values is PubChem BioAssay (NCATS).

In assay [1] the target is Luciferin 4-monooxygenase (Photinus pyralis) (UniProt P08659). In words: Biochemical firefly luciferase enzyme assay for NPC (AID 624030).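 Further: purified P. pyralis luciferase at 10 nM with luciferin and ATP substrate; series mostly up to about 59 µM; nearly all actives have a fitted effect of over 70% in size.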 In outline: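 Purified P. pyralis luciferase at 10 nM in 50 mM Tris Acetate (final), luminescence read within 5 minutes of enzyme addition to compounds. Activity normalised to PTC124 versus DMSO; concentration-response curves classed by r2, magnitude and activity.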
Luciferin 4-monooxygenase (Photinus pyralis), sequence (P08659 whole entry, looked up): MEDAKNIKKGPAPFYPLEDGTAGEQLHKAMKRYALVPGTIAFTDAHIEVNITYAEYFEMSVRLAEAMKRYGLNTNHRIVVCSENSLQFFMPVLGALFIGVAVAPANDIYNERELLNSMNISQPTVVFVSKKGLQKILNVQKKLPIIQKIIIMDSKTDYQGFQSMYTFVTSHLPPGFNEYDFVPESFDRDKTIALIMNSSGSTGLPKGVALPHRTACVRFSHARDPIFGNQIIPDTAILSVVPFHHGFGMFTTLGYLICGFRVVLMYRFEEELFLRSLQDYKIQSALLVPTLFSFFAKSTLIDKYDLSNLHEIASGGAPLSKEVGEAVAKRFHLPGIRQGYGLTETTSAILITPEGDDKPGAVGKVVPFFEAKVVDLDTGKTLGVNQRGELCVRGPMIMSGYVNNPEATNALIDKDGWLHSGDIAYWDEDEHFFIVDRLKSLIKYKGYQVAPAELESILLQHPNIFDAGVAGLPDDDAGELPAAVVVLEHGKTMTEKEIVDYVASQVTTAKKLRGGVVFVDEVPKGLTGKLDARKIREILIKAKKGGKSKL

Assay [2] in a line: S16 Schwann cell viability assay (CellTiter-Glo assay) (AID 624031). Further: nearly all actives have a fitted effect of over 70% in size. Further: potency means the concentration at half of the fitted maximal effect. In outline:
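Untransfected S16 rat Schwann cells; compound 24 h, 37 °C/5% CO2; CellTiter-Glo ATP luminescence. % activity vs no-cell wells and DMSO controls (0%); concentration-effect curves classed by r2, response magnitude, activity.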

Assay [3] deals with Voltage-gated inwardly rectifying potassium channel KCNH2 (Homo sapiens) (UniProt Q12809). In words: qHTS Assay for Small Molecule Inhibitors of the Human hERG Channel Activity (AID 588834).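 Further: lower thallium flux fluorescence means stronger hERG block; nearly all actives have a fitted effect of over 50% in size.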 Further: potency means the concentration at half of the fitted maximal effect. A digest of the protocol:
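Blockade is seen as reduced FluxOR thallium-flux fluorescence in U2OS cells expressing hERG from a BacMam construct, in Opti-MEM with 2% FCS. Concentration-response data fitted to the Hill equation for AC50.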

Assay [4] is described as follows: S16 Schwann cell PMP22 intronic element firefly luciferase assay (AID 624032). Further: nearly all actives have a fitted effect of over 30% in size. Further: potency means the concentration at half of the fitted maximal effect. In outline: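 Rat S16 Schwann cells stably carrying firefly luciferase driven by a PMP22 intronic element, in 10% FBS, treated 24 h at 37 C. ONE-Glo luminescence normalized to PTC124 control and DMSO (0%); curves classed by r2, magnitude and activity.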
The nature of assay [5]: S16 Schwann cell PMP22 intronic element beta-lactamase assay (AID 624044; calls by dose curve; further: nearly all actives have a fitted effect of over 15% in size). A digest of the protocol: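 Rat S16 Schwann cells with beta-Lac driven by a PMP22 intronic element, compound-treated 24 h at 37 °C. LiveBLAzer FRET B/G read: 460 nm normalized to potassium clavulanate vs DMSO; 535 nm FRET as viability; concentration-effect curves classified.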

Records with an inconclusive call do not appear. The source made the active and inactive calls. Unless noted, the call rests on the fitted dose curve; in most records, active means well fitted curve in the direction sought with a large enough effect; inconclusive means small, poorly fitted or top-dose-only effect, or another doubt; inactive means no such curve, though single readings can be large; an effect the other way counts as inactive or inconclusive.

Voltage-gated inwardly rectifying potassium channel KCNH2 (Homo sapiens), sequence (Q12809 whole entry, looked up): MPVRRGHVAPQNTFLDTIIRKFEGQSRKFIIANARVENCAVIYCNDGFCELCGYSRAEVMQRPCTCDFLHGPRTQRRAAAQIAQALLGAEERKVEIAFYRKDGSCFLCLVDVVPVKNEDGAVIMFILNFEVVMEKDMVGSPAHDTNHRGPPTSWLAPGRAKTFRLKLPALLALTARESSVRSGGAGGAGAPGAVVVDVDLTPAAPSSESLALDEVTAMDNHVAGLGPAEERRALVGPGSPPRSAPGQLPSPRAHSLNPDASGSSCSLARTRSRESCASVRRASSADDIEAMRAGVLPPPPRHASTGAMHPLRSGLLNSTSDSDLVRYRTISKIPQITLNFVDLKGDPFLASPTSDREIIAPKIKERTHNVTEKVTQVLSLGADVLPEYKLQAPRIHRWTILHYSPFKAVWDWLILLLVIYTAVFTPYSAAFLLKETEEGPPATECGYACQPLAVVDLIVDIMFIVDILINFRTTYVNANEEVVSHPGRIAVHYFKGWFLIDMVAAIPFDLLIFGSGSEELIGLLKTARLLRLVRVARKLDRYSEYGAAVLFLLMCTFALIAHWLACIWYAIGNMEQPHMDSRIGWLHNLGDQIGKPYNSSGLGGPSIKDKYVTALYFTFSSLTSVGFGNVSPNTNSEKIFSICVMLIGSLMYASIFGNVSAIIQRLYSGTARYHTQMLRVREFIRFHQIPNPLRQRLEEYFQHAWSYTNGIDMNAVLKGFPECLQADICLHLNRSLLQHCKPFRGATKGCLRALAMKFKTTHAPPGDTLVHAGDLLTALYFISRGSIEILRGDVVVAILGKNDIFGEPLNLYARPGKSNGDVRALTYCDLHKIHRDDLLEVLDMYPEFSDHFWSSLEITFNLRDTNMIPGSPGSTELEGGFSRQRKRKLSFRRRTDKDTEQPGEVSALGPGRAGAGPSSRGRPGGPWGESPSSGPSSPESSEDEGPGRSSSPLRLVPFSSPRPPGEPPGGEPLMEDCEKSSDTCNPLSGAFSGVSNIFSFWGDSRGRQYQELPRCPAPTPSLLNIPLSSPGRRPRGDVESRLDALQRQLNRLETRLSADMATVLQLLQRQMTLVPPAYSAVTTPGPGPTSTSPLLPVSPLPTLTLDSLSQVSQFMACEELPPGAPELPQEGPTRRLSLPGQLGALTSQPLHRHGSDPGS

`CCN(CC)CCNC(=O)c1cc(Br)c(N)cc1OC`: the Potency result in assay [1] and in assay [2] was “inactive” each time.
In the case of `CN1CCN(C2=Nc3ccccc3Sc3ccc(Cl)cc32)CC1`, the Potency in assay [3] is 14.1 µM (active). Besides, the Potency entry in assay [4] is “inactive”.
`CCC1Nc2cc(Cl)c(S(N)(=O)=O)cc2S(=O)(=O)N1` (centres undefined): the Potency result in assay [1] and in assay [4] was “inactive” in each case.
For the compound `O=C(CCCN1CC=C(n2c(=O)[nH]c3ccccc32)CC1)c1ccc(F)cc1`, the Potency entry in assay [1], in assay [2] and in assay [4] was “inactive” each time.
As for `Oc1ccccc1C=NCc1ccccc1`, the Potency entry in assay [1], in assay [2] and in assay [4] was “inactive” each time.
`O[C@@H](c1cc(C(F)(F)F)nc2c(C(F)(F)F)cccc12)[C@H]1CCCCN1`: the Potency result in assay [1] is “inactive”. Further, the Potency is 28.7 µM (active) in assay [2] and 36.1 µM (active) in assay [4].
Consider `Cc1cc2c(OCC(CNC(C)(C)C)OC(=O)c3ccccc3)cccc2[nH]1` (centres undefined), for which the Potency entry in assay [1], in assay [2] and in assay [5] was “inactive” in each case. In assay [4], the Potency was 18.1 µM (active).
On to `Cc1cc(CC(=O)O)c(C)n1-c1ccc(Cl)cc1`, for which the Potency entry in assay [1] and in assay [4] was “inactive” each time.
Consider `O=C(NCCc1c[nH]c2ccccc12)c1cccnc1`, for which the Potency result in assay [3], in assay [2], in assay [4] and in assay [5] was “inactive” throughout.
Turning to `C=C[C@H]1CN2CC[C@H]1C[C@H]2[C@H](O)c1ccnc2ccc(OC)cc12`, in assay [1], the Potency result is “inactive”.
In the case of `CC(C)=CCOc1ccc(/C=C/C(=O)c2ccc(OCC=C(C)C)cc2OCC(=O)O)cc1`, the Potency result in assay [3], in assay [2] and in assay [5] was “inactive” each time.
As for `Cc1ccc(O)c([C@H](CCN(C(C)C)C(C)C)c2ccccc2)c1`, the Potency result in assay [1], in assay [2], in assay [4] and in assay [5] was “inactive” each time.
Regarding `CCc1oc2ccccc2c1C(=O)c1cc(I)c(O)c(I)c1`, the Potency result in assay [3], in assay [2] and in assay [5] was “inactive” each time.
Turning to `Clc1cccc(C(c2ccc3nc[nH]c3c2)n2ccnc2)c1` (centres undefined), the Potency entry in assay [1], in assay [2], in assay [4] and in assay [5] was “inactive” each time.
Consider `CCCCC(CC)COC(=O)/C=C/c1ccc(OC)cc1` (centres undefined), for which the Potency result in assay [1], in assay [2], in assay [4] and in assay [5] was “inactive” each time.
On to `OCCOCCN1CCN(C2=Nc3ccccc3Sc3ccccc32)CC1`, for which the Potency result in assay [1], in assay [2], in assay [4] and in assay [5] was “inactive” in each case.
As to `CCCCCN=C(N)N/N=C/c1c[nH]c2ccc(OC)cc12`, the Potency entry in assay [1], in assay [2], in assay [4] and in assay [5] was “inactive” each time.
Turning to `CC1=C(C(=O)O)N2C(=O)[C@@H](NC(=O)[C@H](N)c3ccccc3)[C@H]2SC1`, the Potency entry in assay [2] and in assay [4] was “inactive” each time.
Turning to `CN1CCC[C@@H]1CCO[C@](C)(c1ccccc1)c1ccc(Cl)cc1`, the Potency entry in assay [1] and in assay [4] was “inactive” each time.
Consider `CN(C)CCN1C(=O)c2ccccc2N(C)c2ccccc21`, for which the Potency result in assay [1], in assay [2] and in assay [4] was “inactive” throughout.
For the compound `CN1CCc2cccc3c2[C@H]1Cc1ccc(O)c(O)c1-3`, the Potency in assay [4] was 14.4 µM (active). Also, in assay [5], the Potency entry was “inactive”.
As to `CN1CCN(CCC(=O)N2c3ccccc3Sc3ccc(C(F)(F)F)cc32)CC1`, the Potency entry in assay [1], in assay [4] and in assay [5] was “inactive” in each case.
